An excerpt weighted towards active compounds, which were near 9.9% of everything screened.
KB-3-1 tox: qHTS assay for MDR1-selective chemotherapeutics: Primary screen using the parental adenocarcinoma cell KB-3-1. hit rate 1.4% among 400,000. AID 1347075, 2019. KB-3-1 viability, CellTiter-Glo ATP luminescence, 72 h. Potency, µM (top dose mostly 46.1 µM), actives largely listed as cytotoxic; also: nearly all actives have a fitted effect of over 60% in size
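72 h, 37 °C compound treatment of KB-3-1 parental cells; CellTiter-Glo added, 10 min, luminescence read. Data corrected against DMSO-only plates and normalized before curve fitting.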
SW480 rereplic: A quantitative high throughput screen for small molecules that induce DNA re-replication in SW480 colon adenocarcinoma cells; Potency, µM (highest dose often 46.1 µM), most hits filed as activators; AID 624297, 2012; SW480 DNA re-replication, Hoechst DNA content imaging, 48 h; hit rate 1.8% among 340,000; also: nearly all actives have a fitted effect of over 55% in size
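Image-based DNA-content assay: after two days of treatment, nuclei were labelled with the DNA dye Hoechst and imaged, and hits were compounds raising the count of nuclei showing high fluorescence intensity.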
MCF10A rereplic: A quantitative high throughput screen for small molecules that induce DNA re-replication in MCF 10a normal breast cells; MCF 10A DNA re-replication, Hoechst nuclear intensity, 48 h; Potency, µM (series often up to 46.1 µM), hits mostly activators; hit rate 2.9% among 350,000; AID 624296, 2012; also: nearly all actives have a fitted effect of over 50% in size
KB-V1 MDR tox: qHTS assay for MDR1-selective chemotherapeutics: Primary screen using the drug-selected MDR subline cells KB-V1; Potency, µM (titrated, usually from 46.1 µM), hits mostly cytotoxic; KB-V1 MDR cells viability, CellTiter-Glo, 72 h; hit rate 3.4% among 400,000; also: nearly all actives have a fitted effect of over 60% in size
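Luminescent ATP read-out (CellTiter-Glo, 10 min) measures survival of drug-selected KB-V1 MDR cells after 72 h, 37 degrees C compound exposure. Medium: phenol-red-free DMEM, 10% FBS. Values from fitted concentration-response curves.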
IL1B secr inh: qHTS for Inhibitors of Inflammasome Signaling: IL-1-beta AlphaLISA Primary Screen; THP-1 LPS/ATP IL-1B secretion, AlphaLISA, 16 h; hits give low values; activity change, % at 57.5 µM; hit rate 4.7% among 360,000; AID 743279, 2014; in the data active = activity change below about -50%; inconclusive = mostly about -30% to -49%
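Secreted IL-1B measured by AlphaLISA bead assay after 16 h compound exposure of THP-1 cells; compounds (final up to 57.5 uM) added 1 h before LPS (250 ng/mL) and ATP (1.25 mM) stimulation; lower signal means less secretion.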
Each line names hits and unclear results; the compound was inactive in the other large screens. Unless noted, calls follow the shape of the dose curve; as a rule, active = well fitted curve in the direction sought with a large enough effect; inconclusive = small, poorly fitted or top-dose-only effect, or another doubt; inactive = no such curve, though single readings can be large; an effect the other way counts as inactive or inconclusive.

O=C(Nc1ccc(N2CCCC2)cc1)c1ccccc1[N+](=O)[O-]	KB-3-1 tox inconclusive, KB-V1 MDR tox inconclusive
COc1ccc(C(CNC(=O)C2COc3ccccc3O2)N2CCCC2)cc1 (stereo not drawn)	none
O=C(CN1CCCC1)Nc1c2c(nc3ccccc13)N(Cc1ccccc1)CC2	KB-V1 MDR tox 23.1µM
CC(C)[C@H](NC(=O)c1ccccc1Cl)C(=O)NC1CCCCCC1	KB-V1 MDR tox inconclusive
CCOC(=O)c1c(NC(=O)COC(=O)/C=C/c2ccco2)sc2c1CC(C)(C)NC2(C)C	SW480 rereplic inconclusive, IL1B secr inh -68.2
COc1ccc(N2C(=O)c3ccc(C(=O)Nc4ccccc4O)cc3C2=O)cc1	MCF10A rereplic 2.9µM, KB-V1 MDR tox inconclusive
COc1ccc(-c2nc(NC(=O)C3CC(=O)N(Cc4ccco4)C3)sc2C)cc1 (stereo not drawn)	KB-3-1 tox inconclusive, MCF10A rereplic inconclusive
Cc1ccc2c(c1)/C(=N/OS(=O)(=O)c1ccccc1)CCS2	KB-V1 MDR tox inconclusive
Cc1ccc(C2(C)NC(=O)N(CC(=O)NCCN3C(=O)S/C(=C\c4cccnc4)C3=O)C2=O)cc1 (stereo not drawn)	SW480 rereplic 5.8µM
O=C1C2CC=CCC2C(=O)N1c1cccc(OS(=O)(=O)c2ccc3ccccc3c2)c1 (stereo not drawn)	MCF10A rereplic inconclusive, KB-V1 MDR tox 20.6µM
O=C(O)C1=NN(c2cc(Cl)c(S(=O)(=O)O)cc2Cl)C(=O)C1	none
COc1cc(NC(=O)COc2ccc(-n3ccnc3)cc2)cc(OC)c1	KB-3-1 tox inconclusive, KB-V1 MDR tox inconclusive, IL1B secr inh -106
COc1ccccc1N1CCN(C(=O)c2c(-c3ccccc3Cl)noc2C)CC1	KB-3-1 tox 20.6µM, SW480 rereplic inconclusive, KB-V1 MDR tox inconclusive
COc1cc(CNCCc2ccccc2F)ccc1OCc1ccc(Cl)nc1	KB-3-1 tox inconclusive, KB-V1 MDR tox inconclusive
Fc1cccc2sc(Nc3nc4ccccc4s3)nc12	MCF10A rereplic inconclusive, KB-V1 MDR tox 21µM
CCOC(=O)c1n[nH]n(-c2cc(Cl)cc(Cl)c2)c1=O	none
O=C(CN1C(=O)c2ccccc2S1(=O)=O)Nc1ccccc1	MCF10A rereplic 6.51µM
Cc1ccc(/C=C/c2onc(C)c2S(=O)(=O)N2CCC(C(=O)N3CCN(c4cc(C)ccc4C)CC3)CC2)cc1	none (no result: SW480 rereplic, MCF10A rereplic, IL1B secr inh)
CC(NC(=O)COC(=O)CNS(=O)(=O)/C=C/c1ccccc1)c1ccccc1 (stereo not drawn)	none
Clc1ccc(COn2nnc3ccccc32)c(Cl)c1	MCF10A rereplic 23µM
CC(C)(CO)NC(=S)NCc1ccco1	KB-V1 MDR tox inconclusive
CC1CCCCC1NC(=O)CN1CCC(NC(=O)C(C)(C)C)CC1 (stereo not drawn)	none (no result: SW480 rereplic, MCF10A rereplic)
NC(=O)c1cc2c3ccccc3ccn2c1-c1ccccc1	KB-3-1 tox 1.2µM, SW480 rereplic 0.73µM, MCF10A rereplic inconclusive, KB-V1 MDR tox 0.65µM, IL1B secr inh -91
CCc1nc(C)cn1S(=O)(=O)c1ccc([N+](=O)[O-])cc1	none
COc1ccc(NC(=O)c2cc(-c3ccc(C)c(C)c3O)n[nH]2)cc1Cl	SW480 rereplic inconclusive, MCF10A rereplic 18µM
COc1ccc2[nH]cc(CCNC(=O)c3cnn(-c4ccccc4Cl)c3C3CCN(C(=O)OC(C)(C)C)CC3)c2c1	KB-V1 MDR tox inconclusive (no result: SW480 rereplic, MCF10A rereplic, IL1B secr inh)
Cc1cc(SCc2ccccc2)nc(=O)[nH]1	none
CC1(C)Cc2c(sc3nc(-c4ccccc4)n(N)c(=O)c23)CO1	MCF10A rereplic inconclusive, IL1B secr inh -76
CCc1ccc(S(=O)(=O)c2nnn3c2nc(NCCNC(C)=O)c2ccccc23)cc1	IL1B secr inh -64
O=C1C2C3C=CC(C4CC34)C2C(=O)N1/N=C/c1ccc(-c2ccc([N+](=O)[O-])cc2)o1 (stereo not drawn)	SW480 rereplic inconclusive
COc1ccc(CNC(=O)c2cn(Cc3ccccc3OC)c(=O)s2)cc1	KB-V1 MDR tox 7.3µM (no result: SW480 rereplic, MCF10A rereplic)
COc1ccc(C(CNc2ncnc3sc(C)c(C)c23)N(C)C)cc1 (stereo not drawn)	KB-3-1 tox inconclusive, SW480 rereplic inconclusive, MCF10A rereplic inconclusive, KB-V1 MDR tox 10µM
CCn1c(=O)c2cc(S(=O)(=O)NCc3ccccc3)ccc2n(CC)c1=O	KB-V1 MDR tox 15µM
Cc1ccc(OCCCC(=O)NCc2ccco2)cc1	none
CC1CCN(CC(=O)N2c3ccccc3CC2C)CC1 (stereo not drawn)	none
COC(=O)c1cccc(-n2c(C)cc(C=O)c2C)c1	none
O=C(Nc1ccc(N2CCN(C(=O)c3cccs3)CC2)cc1)c1ccc(F)cc1	KB-V1 MDR tox 0.18µM (no result: IL1B secr inh)
CCCCN(CC)S(=O)(=O)c1ccc(C(=O)Nc2nnc(-c3cccs3)o2)cc1	KB-3-1 tox 8.2µM, SW480 rereplic inconclusive, MCF10A rereplic inconclusive, KB-V1 MDR tox inconclusive
Cc1c(NS(=O)(=O)c2ccc3c(c2)OCCO3)cccc1-c1nc2cccnc2s1	KB-3-1 tox inconclusive
COc1ccc(NC(=O)Cc2ccc(C)c(C)c2)cc1S(=O)(=O)N1CCCCC1	KB-3-1 tox inconclusive, KB-V1 MDR tox 9.2µM, IL1B secr inh inconclusive
Nc1c(C(=O)c2ccccc2)sc2nsc(SCCN3CCCC3)c12	KB-3-1 tox inconclusive, SW480 rereplic inconclusive, MCF10A rereplic 20.6µM, KB-V1 MDR tox inconclusive, IL1B secr inh -104.4
O=C(CSc1ncc(-c2ccc(F)cc2)n1Cc1ccco1)Nc1nccs1	KB-3-1 tox inconclusive, KB-V1 MDR tox inconclusive
Cc1cccc(C)c1NC(=O)C1(C)CN(S(C)(=O)=O)CC(=O)N1CCc1ccccc1F (stereo not drawn)	KB-V1 MDR tox inconclusive (no result: SW480 rereplic, MCF10A rereplic)
CC(=O)Oc1cccc(N2C(=O)c3cccc4c([N+](=O)[O-])ccc(c34)C2=O)c1	SW480 rereplic inconclusive, MCF10A rereplic 20.6µM, IL1B secr inh -94.6

High-throughput results as filed in PubChem BioAssay.
